# ERG-DNA inh: qHTS for Small Molecule Inhibitors of the ERG Ets/DNA interaction; Transcriptional regulator ERG (Homo sapiens), P11308; fluorescence polarization, His-ERG Ets domain / labelled DNA; Potency, µM (top dose mostly 76.9 µM), without a hit: at the top dose FP activity, negative = inhibition, usual class: inhibitors; actives 0.028% (n = 370,000); active = well fitted inhibition curve with a large enough effect in the polarisation, with a control signal flat; inconclusive = small, poorly fitted or top-dose-only effect, or effect the other way, or a change in a side signal; inactive = no such curve, though single readings can be large or run the other way; the % refers to the polarisation;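 also: polarization taken with two DNA probes labelled with fluorescein and Texas red; % of control where 0% means no effect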
#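 His-tagged ERG Ets domain (1 uM in the protein solution; 300mM KCl, 50mM Tris-HCl, 1mM EDTA, 1mM DTT, pH 7.5) received compound, then a probe mix of 5 nM fluorescein-DNA and 100nM Texas-615-DNA. Fluorescence polarization was read for both dyes.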
# RGS12 GoLoco inh: qHTS Assay for Inhibitors of RGS12 GoLoco Motif Activity (Red Fluorophore) | AID 880, 2007 | Potency, µM (doses to about 61.6 µM), for inactives: at the top dose activity, negative = inhibition, actives largely listed as inhibitors | actives 0.44% (n = 230,000) | Gai1:RGS12 GoLoco peptide FP, rhodamine, 10 min | Guanine nucleotide-binding protein G(i) subunit alpha-1 (Homo sapiens), P63096; active = well fitted inhibition curve with a large enough effect, not every such curve was filed as active; inactive = no such curve, though single readings can be large or run the other way; also: % is scaled to controls: 0 for no effect and ±100 for the full control effect; nearly all actives have a fitted effect of over 30% in size
# Target sequence (P63096 whole entry, looked up): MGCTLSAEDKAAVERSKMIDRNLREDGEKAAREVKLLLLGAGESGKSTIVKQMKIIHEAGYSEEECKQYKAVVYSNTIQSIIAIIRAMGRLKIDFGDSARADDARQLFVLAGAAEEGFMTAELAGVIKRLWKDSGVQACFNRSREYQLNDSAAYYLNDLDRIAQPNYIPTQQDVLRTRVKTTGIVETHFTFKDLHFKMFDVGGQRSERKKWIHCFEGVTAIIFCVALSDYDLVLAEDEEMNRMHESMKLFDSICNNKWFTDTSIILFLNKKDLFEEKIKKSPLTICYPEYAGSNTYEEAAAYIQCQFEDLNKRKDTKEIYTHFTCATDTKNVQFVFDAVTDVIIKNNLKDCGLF
# Apoferritin bind: qHTS Assay for Identification of Novel General Anesthetics. Ferritin light chain (Equus caballus), P02791. apoferritin/1-aminoanthracene competitive binding, fluorescence. Potency, µM (highest dose often 77.5 µM), without a hit: at the highest dose activity change, negative = displacement, usual class: inhibitors. actives 0.074% (n = 350,000); also: % is scaled to controls: 0 for no effect and ±100 for the full control effect; nearly all actives have a fitted effect of over 20% in size
# Target sequence (P02791 2-175 limits assumed): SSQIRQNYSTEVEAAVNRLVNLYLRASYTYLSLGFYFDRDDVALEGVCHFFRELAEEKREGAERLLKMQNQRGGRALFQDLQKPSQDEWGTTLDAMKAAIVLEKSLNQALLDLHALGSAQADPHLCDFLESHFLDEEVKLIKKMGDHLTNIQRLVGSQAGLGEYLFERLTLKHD
#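 10 uM apoferritin + 50% sat. 1-AMA, PBS; cpd 10 min RT; Ex380/Em535 endpoint; normalized to free probe vs complex; 4-param Hill fit; propofol titration as pos. ctrl.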
# TexasRed fluor: Total Fluorescence Counterscreen for Inhibitors of the Interaction of Thyroid Hormone Receptor and Steroid Receptor Coregulator 2; Potency, µM (doses to about 106 µM), for the others: top-dose fluorescence change, negative = quenching; TRb/SRC2 Texas Red total fluorescence interference; actives 0.29% (n = 280,000); active = well fitted curve in either direction with a large enough effect; inconclusive = small, poorly fitted or top-dose-only effect; also: % is scaled to controls: 0 for no effect and ±100 for the full control effect
#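 Human TRβ ligand-binding domain (0.6 uM) and Texas Red SRC2 peptide (20 nM) in Tris buffer with 1 uM T3 and 5% DMSO were incubated with pinned compound for 5 hr at ambient temperature. Total fluorescence was computed as S + 2P (555/632 nm).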
# TRb SRC2 PPI: qHTS for Inhibitors of the Interaction of Thyroid Hormone Receptor and Steroid Receptor Coregulator 2. TRbeta-SRC2 peptide binding, fluorescence polarization; receptor liganded with 1 µM T3. Thyroid hormone receptor beta (Homo sapiens), P10828. Potency, µM (series often up to 106 µM), without a hit: top-dose activity change, negative = inhibition, usual class: inhibitors. AID 1469, 2008. actives 0.065% (n = 280,000);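 also: plate controls were bound peptide for no effect and peptide without receptor for full effect; nearly all actives have a fitted effect of over 50% in size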
#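 Each compound concentration gave % activity, normalized to unbound and bound Texas Red SRC2 controls, from polarization read after 5 hr ambient incubation with T3-loaded human TRb LBD.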
# Starred values were filed as active, the others as inactive; ? = inconclusive; nt = not tested or not shown; [ ] = remark or other dose. Most compounds without a hit are left out; they make up all but 0.44% or so of the library. Unless noted, calls follow the shape of the dose curve; as a rule, active = well fitted curve in the direction sought with a large enough effect; inconclusive = small, poorly fitted or top-dose-only effect, or another doubt; inactive = no such curve, though single readings can be large; an effect the other way counts as inactive or inconclusive. Potency is read from the fitted curve at half-maximal effect.
SMILES,ERG-DNA inh,RGS12 GoLoco inh,Apoferritin bind,TexasRed fluor,TRb SRC2 PPI
Cc1sc2nc(SCC(N)=O)n(-c3ccccc3)c(=O)c2c1C,-3%,3%,-1%,0%,-2%
O=C(C[n+]1cc(-c2ccccc2)n2c1CCCCC2)c1ccc(Cl)cc1,1%,9%,8%,3%,4%
CN(C)CCNC(=O)C(=O)NCC(c1cccnc1)N1CCN(c2ccccc2)CC1 (centres undefined),6%,nt,30%,-10%,3%
O=C(Nc1ccc2c(c1)CCC2)c1cc(S(=O)(=O)N2CCN(c3ccccc3)CC2)ccc1Cl,16%,170%,-8%,45µM*[fluorescent],21%
O=C(Nc1nnc(S(=O)(=O)N2CCCC2)s1)c1ccccc1Br,7%,nt,-11%,0.05µM*[quencher],-13%
COc1ccc(NC(=O)c2cc(S(=O)(=O)N3CCOCC3)cn2C)cc1Cl,-5%,nt,-17%,10µM*[quencher],-14%
CC(/C=C/C=C(C)/C=C/C(=O)O)=C\C=C\C=C(C)\C=C\C=C(C)\C=C\C(=O)O,nt,3%,nt,-4%,6%
Nc1ccc(N)c(C(=O)O)c1,?,16µM*,0%,?,-18%
CCCCCCNC(=O)N[C@H](C(=O)NCCC[C@H]1CN2C(=NC[C@H]2C)N1CCC(c1ccccc1)c1ccccc1)C(C)O (some centres undefined),nt,10µM*,-18%,1%,4%
C/C=C1/C(=O)C[C@@H]2[C@H]3CCC4=CC(=O)CC[C@]4(C)[C@@H]3CC[C@]12C,nt,3%,5%,-3%,4%
COc1ccc2nc3c(cc2c1)Cn1c-3nc2ccccc2c1=O,nt,nt,8%,1%,8%
CC(Cl)(Cl)C(=O)OCCOc1cc(Cl)c(Cl)cc1Cl,nt,nt,nt,0%[201 µM],-3%[201 µM]
O=C(COC(=O)c1ccccc1NS(=O)(=O)c1cccs1)NCC12CC3CC(CC(C3)C1)C2,10%,10%,-12%,1%,0%
CCN(CC)CCNC(=O)C(=O)NCC(c1cccnc1)N1CCN(c2ccccc2)CC1 (centres undefined),9%,nt,42%,89µM*[quencher],-25%
COc1cccc(-c2cc(C(F)(F)F)nc(-n3cccn3)n2)c1,-10%,3%,?,0%,9%
Cc1oc2cc(O)ccc2c(=O)c1-c1nncn1-c1ccccc1,35µM*,77%,64%,1%,2%
O=C(O)[C@H](C1NCCS1)N1C(=O)c2ccccc2C1=O (some centres undefined),nt,1%[14.2 µM],nt,nt,nt
CC12CCC(=O)N1C(C(=O)Nc1nnc(SCc3ccc(F)cc3)s1)CS2 (centres undefined),-3%,nt,22µM*,nt,nt
COC(=O)c1ccc(NC(=O)N2CCN(c3nnc(C)c4c(C)n(-c5ccccc5)nc34)CC2)cc1,1%,nt,-13%,-9%,2%
CC(CC(C)(C)C)CP(=O)(O)CC(C)CC(C)(C)C (centres undefined),nt,nt,4%,1%,-9%
CCC[C@@H]1NC(=O)[C@@H](NC(C)=O)CSSC[C@@H](C(N)=O)NC(=O)CNC(=O)[C@H](Cc2c[nH]c3ccccc23)NC(=O)[C@H](CCCN=C(N)N)NC(=O)[C@H](Cc2ccc3ccccc3c2)NC(=O)[C@H](Cc2cnc[nH]2)NC(=O)[C@H](CCCN=C(N)N)NC1=O,nt,nt,-11%,-9%,-1%
Cc1ccc(C)c(NC(=O)C(=O)NCCc2csc3nc(-c4ccccc4C)nn23)c1,-1%,nt,37%,22µM*[quencher],-15%
C#Cc1cccc(Nc2ncnc3cc(OC)c(OC)cc23)c1,nt,-1%,-10%,-2%,4%
Brc1ccc(Br)c(Br)c1,nt,nt,nt,-4%[201 µM],4%[201 µM]
CCc1ccc(NC(=O)c2sc3nc(C)c(Cl)c(C)c3c2NC(=O)c2ccccc2OC)cc1,-5%,nt,1%,10µM*[quencher],-9%
SMILES,ERG-DNA inh,RGS12 GoLoco inh,Apoferritin bind,TexasRed fluor,TRb SRC2 PPI
CN1CCN(c2cc(N3CCN(C(=O)c4ccco4)CC3)c3c4c(onc24)-c2ccccc2C3=O)CC1,-19%,nt,-4%,nt,nt
CC(C)=CCC/C(C)=C\CO,nt,nt,nt,1%[201 µM],6%[201 µM]
COC(=O)CC1Oc2ccc(Cl)cc2-n2cc(-c3ccc(C)cc3)nc21 (centres undefined),-10%,nt,37%,22µM*[quencher],-8%
CCN1CCN(C(c2ccc(C(F)(F)F)cc2)c2ccc3cccnc3c2O)CC1 (centres undefined),7%,nt,?,nt,nt
CCc1ccc(S(=O)(=O)c2cn(C)c3cc(N4CCCCC4C)c(F)cc3c2=O)cc1 (centres undefined),5%,nt,13%,112µM*[quencher],-24%
COC(=O)c1sccc1NC(=S)N1CCCCC1,2%,-11%,40µM*,-4%,-19%
COc1ccc2occ(C(=O)c3cccs3)c2c1,2%,10%,25µM*,-6%,7%
COc1ccc(-c2noc(N3CCC(C(=O)N4CCN(c5ccccc5F)CC4)CC3)n2)cc1,1%,nt,46%,56µM*[quencher],?
O=C(/C=C/c1ccc(O)cc1)OC[C@H]1O[C@@H](Oc2c(-c3ccc(O)cc3)oc3cc(O)cc(O)c3c2=O)[C@H](O)[C@@H](O)[C@@H]1O,nt,nt,4%,-4%,10%
CC[C@H](C)[C@H](NC(=O)[C@H](C)NC(=O)[C@H](Cc1cnc[nH]1)NC(=O)[C@@H]1CCCN1C(=O)CNC(=O)[C@H](CC(C)C)NC(=O)[C@H](CC(C)C)NC(=O)[C@H](Cc1ccc(O)cc1)NC(=O)CNC(=O)[C@H](C)NC(=O)[C@H](CO)NC(=O)[C@H](CC(N)=O)NC(=O)[C@H](CC(C)C)NC(=O)[C@@H](NC(=O)[C@H](Cc1c[nH]c2ccccc12)NC(=O)CN)[C@@H](C)O)C(=O)N[C@@H](CC(=O)O)C(=O)N[C@@H](CC(N)=O)C(=O)N[C@@H](Cc1cnc[nH]1)C(=O)N[C@@H](CCCNC(=N)N)C(=O)N[C@@H](CO)C(=O)N[C@@H](Cc1ccccc1)C(=O)N[C@@H](CO)C(=O)N[C@@H](CC(=O)O)C(=O)N[C@@H](CCCCN)C(=O)N[C@@H](Cc1cnc[nH]1)C(=O)NCC(=O)N[C@@H](CC(C)C)C(=O)N[C@H](C(N)=O)[C@@H](C)O,nt,nt,5%,1%,-1%
C=CC(=O)NC(C)(C)CS(=O)(=O)O,nt,nt,nt,-3%[201 µM],3%[201 µM]
CCn1c(SCC(=O)N2CCCCCC2)nc2ccccc2c1=O,11%,nt,-3%,nt,nt
Cc1c2c(c(O)c3c(O)cccc13)C(=O)O[C@H]2C1C(N(C)C)C(O)=C(C(N)=O)C(=O)[C@H]1O (some centres undefined),nt,nt,0%,22µM*[quencher],?
CC(C)[N+](C)(C)CC#CC(O)(c1ccccc1)c1ccccc1,-1%,3.2µM*,-4%,-7%,-9%
CCC(=O)c1ccc(OCC(=O)OCC(=O)NC2CCCCCCC2)cc1,-16%,nt,5.6µM*,nt,nt
CSc1ccc(Cl)cc1,nt,nt,nt,-6%[201 µM],9%[201 µM]
O=C1OC(O)C(C(Cl)Cl)=C1Cl (centres undefined),nt,0%,nt,-3%,1%
CCc1cccc(C)c1NC(=O)CSc1nc2ccc(N3C(=O)c4ccccc4C3=O)cc2s1,8%,7%,-11%,-2%,-12%
CCOC(=O)c1ccc(NC(=O)CN2C(=O)c3cccnc3Oc3ccc(Cl)cc32)cc1,5%,nt,-15%,-29%,-1%

# Compound activity: PubChem BioAssay, National Center for Advancing Translational Sciences (NCATS)
